In PubChem BioAssay (NCI):
Compounds without any hit were thinned out: in the full panel of roughly 83,000, 20% have a hit.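 In brief: 96-well plates, 48 h treatment, single concentration, percent growth endpoint.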 The source made the active and inactive calls. The calls were made as follows: active = growth percent below 10; inactive = the rest.

Experiments:
Test in all cases: NCI-60 one-dose screen, 48 h (100 = growth as untreated, 0 = no growth, -100 = all killed)
Settings in all cases: 10 µM unless noted
[1] = tested on: NCI-H23 lung
[2] = tested on: NCI-H226 lung
[3] = tested on: NCI-H322M lung
[4] = tested on: HOP-62 NSCLC
[5] = tested on: NCI-H460 lung
[6] = tested on: HOP-92 NSCLC
[7] = tested on: NCI-H522 lung
[8] = tested on: A549/ATCC NSCLC
[9] = tested on: 786-0 renal
[10] = tested on: COLO 205 colon

Measured: growth

C[C@@H](NC(=O)c1ncnc(N)c1Cl)c1ncc(C(=O)Nc2cc(C(F)(F)F)c(Cl)cn2)s1
inactive: [1] 59.8% | [2] 78.6% | [3] 80.9% | [4] 63.1% | [5] 71.6% | [6] 64.1% | [7] 46% | [8] 53.2% | [9] 110% | [10] 13.2%

Cn1nccc1Nc1nccc(-c2ccn([C@H](CO)c3ccc(Cl)c(F)c3)c(=O)c2)n1
inactive: [1] 68.5% | [2] 110% | [3] 61% | [4] 78.8% | [5] 99.5% | [6] 103% | [7] 71.2% | [8] 72.3% | [9] 93% | [10] 14.4%

CN1CCC(CNc2ccc3ncc(-c4cccc(OC(F)(F)F)c4)n3n2)CC1
active: [1] -14.9% | [2] -8.6% | [3] 8.29% | [4] -53.1% | [5] -45.8% | [6] -56.8% | [7] -69.7% | [8] -38.4% | [9] -81.6% | [10] -88.6%

CC1(/C=N/NC(N)=S)NC(=O)NC1=O (stereo not given)
inactive: [1] 98% | [2] 95.1% | [3] 107% | [4] 78.5% | [5] 105% | [6] 92.5% | [7] 71.2% | [8] 72.4% | [9] 105% | [10] 98.7%

COc1ccc(-c2ccc3c(N4CCOC[C@@H]4C)nc(N4CCOC[C@@H]4C)nc3n2)cc1CO
active: [2] -9.74% | [3] -5.27% | [4] -12.9% | [5] 8.4% | [6] -21.1% | [7] 8.31% | [8] -12.6% | [9] 2.33% | [10] -14.1%
inactive: [1] 20.3%

Clc1ccc2c(NCCNc3nc(N4CCCC4)nc4ccccc34)ccnc2c1
active: [2] -31.2% | [3] -7.37% | [4] -47.2% | [5] -23.6% | [6] -1.92% | [7] -48% | [8] -4.72% | [9] -77.4% | [10] -81.4%
inactive: [1] 11.4%

CCCCCCCCCCCC[n+]1ccccc1
inactive: [2] 24.4% | [3] 55.7%
active: [1] 8.58% | [4] -8.28% | [5] 3.69% | [6] -24.8% | [7] 1.19% | [8] 9.04% | [9] -16.8% | [10] -74%

CN(C)C[C@@H]1CCn2cc(c3ccccc32)C2=C(C(=O)NC2=O)c2cn(c3ccccc23)CCO1
inactive: [3] 32.2% | [6] 46.1%
active: [1] -15.7% | [2] -12.5% | [4] -67.9% | [5] -70.6% | [7] -23.1% | [8] -12.4% | [9] -69.9% | [10] -53.8%

COc1c(OCCCN2CCOCC2)ccc2c3n(c(=NC(=O)c4cnc(N)nc4)nc12)CCN3
inactive: [1] 20.6% | [2] 23.7% | [4] 12.4%
active: [3] -12.6% | [5] 9.88% | [6] -14.6% | [7] 9.59% | [8] -5.58% | [9] -4.92% | [10] -18.6%

Cc1ncc(-c2ccnc(Nc3ccc(S(C)(=O)=O)cc3)n2)n1C(C)C
active: [1] -33.8% | [2] 6.32% | [3] -10.8% | [4] -14% | [5] -17.2% | [6] -4.8% | [7] -24.9% | [8] 1.7% | [9] 4.84% | [10] -27.4%

CO[C@@H](C(=O)N1Cc2[nH]nc(NC(=O)c3ccc(N4CCN(C)CC4)cc3)c2C1)c1ccccc1
active: [3] -0.392% | [4] -6.89% | [5] 4.44% | [6] -63.8% | [10] -88.2%
inactive: [1] 36.8% | [2] 37.3% | [7] 12.6% | [8] 19.1% | [9] 10.7%

Cc1cn(-c2cc(NC(=O)c3ccc(C)c(Nc4nccc(-c5cnccn5)n4)c3)cc(C(F)(F)F)c2)cn1
inactive: [1] 73% | [2] 86.9% | [3] 95.3% | [4] 55.9% | [5] 61.7% | [6] 89% | [7] 43.1% | [8] 62.5% | [9] 97.7% | [10] 25.3%

Cc1cccc(NC(=O)[C@@H]2c3ccccc3C(=O)N(c3ccc(Cl)cc3)[C@H]2c2ccc(Cl)cc2)n1
inactive: [1] 57.9% | [2] 55.1% | [3] 80.8% | [4] 53.1% | [5] 52.5% | [6] 42% | [7] 38.7% | [8] 23.6% | [9] 61.2% | [10] 30.7%

c1cn2cc(-c3ccc4cn[nH]c4c3)nc(Nc3ccc(N4CCOCC4)cc3)c2n1
inactive: [1] 64.8% | [2] 20.8% | [3] 70% | [5] 41.7% | [6] 39.2% | [7] 24.4% | [8] 45% | [9] 59.2% | [10] 61.3%
active: [4] 9.23%

CC(N)C(Cc1ccccc1)c1ccc(Cl)cc1 (stereo not given)
inactive: [1] 92.5% | [2] 89.3% | [3] 95.5% | [4] 56.9% | [5] 90.9% | [6] 56.5% | [7] 75.9% | [8] 76.2% | [9] 81% | [10] 84.4%

O=C(NOCCO)c1cc(CN2OCCCC2=O)c(F)c(F)c1Nc1ccc(I)cc1F
inactive: [1] 22.7% | [2] 50.9% | [3] 15.4% | [4] 36.8% | [5] 59.4% | [7] 45.8% | [8] 28.9% | [9] 64.6%
active: [6] -20% | [10] 5.72%

Clc1nc(Cl)c2ncn(C/C=C\Cn3cnc4c(Cl)nc(Cl)nc43)c2n1
active: [1] 9.28% | [2] -59.2% | [5] 3.79% | [6] -34.2% | [7] -76.7% | [8] -7.32% | [9] -9.15% | [10] -41.1%
inactive: [3] 21.4% | [4] 23.4%

CCCCCC(=O)OCc1ccc(Cl)c(Cl)c1
inactive: [1] 96.2% | [2] 100% | [3] 96.3% | [4] 101% | [5] 107% | [6] 109% | [7] 97.5% | [8] 103% | [9] 104% | [10] 106%

COc1cc2c(Oc3ccc(NC(=O)C4(C(=O)Nc5ccc(F)cc5)CC4)cc3F)ccnc2cc1OCCCN1CCOCC1
active: [3] -1.77% | [4] -13.5% | [5] -40.8% | [6] -58.2% | [7] -57% | [8] -77.1% | [9] -75.7% | [10] -71.3%
inactive: [1] 10.1% | [2] 12.3%

COc1cc(-c2nc(C(=O)NCC(=O)O)nn2-c2ccc(Cl)cc2)cc(OC)c1OC
inactive: [1] 97.5% | [2] 87.1% | [3] 102% | [4] 104% | [5] 110% | [6] 106% | [7] 97.1% | [8] 96.6% | [9] 103% | [10] 108%
